Results on 40 compounds are retold here after PubChem BioAssay AID488854 (National Center for Advancing Translational Sciences (NCATS), 2010).

Each structure is given as a SMILES string. “And” between values parts separate entries of the source, which are not always exact repeats. Equal values may be shown once. Results filed as inconclusive are left out. The source made the active and inactive calls. Calls follow the shape of the dose curve; as a rule, active = well fitted activation curve with a large enough effect; inconclusive = small, poorly fitted or top-dose-only effect; inactive = no such curve, though single readings can be large or run the other way.

Sequence of Lysosomal acid glucosylceramidase (Homo sapiens) (P04062 whole entry N409S): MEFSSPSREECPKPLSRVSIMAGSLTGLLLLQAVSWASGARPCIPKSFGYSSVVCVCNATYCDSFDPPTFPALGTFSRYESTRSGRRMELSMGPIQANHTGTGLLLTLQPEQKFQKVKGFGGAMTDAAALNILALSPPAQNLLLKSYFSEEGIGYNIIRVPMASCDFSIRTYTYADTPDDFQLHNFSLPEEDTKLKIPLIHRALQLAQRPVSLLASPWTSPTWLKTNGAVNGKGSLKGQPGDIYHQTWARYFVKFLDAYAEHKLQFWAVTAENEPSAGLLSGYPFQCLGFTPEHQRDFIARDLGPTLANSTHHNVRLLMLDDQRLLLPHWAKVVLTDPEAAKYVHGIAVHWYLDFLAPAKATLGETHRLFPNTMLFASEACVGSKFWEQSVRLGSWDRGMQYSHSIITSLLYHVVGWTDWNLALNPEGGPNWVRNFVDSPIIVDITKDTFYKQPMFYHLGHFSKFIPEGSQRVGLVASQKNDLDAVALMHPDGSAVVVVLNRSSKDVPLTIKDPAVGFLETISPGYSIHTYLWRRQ

The target of the assay is Lysosomal acid glucosylceramidase (Homo sapiens) (UniProt P04062). Kind of assay: qHTS Assay for Inhibitors and Activators of N370S glucocerebrosidase as a Potential Chaperone Treatment of Gaucher Disease: Confirmation for Probe SAR. To be noted: N370S GC spleen homogenate, 4MU-glucoside fluorescence; series mostly up to 57.5 µM. An excerpt:
NIH Chemical Genomics Center [NCGC] NIH Molecular Libraries Probe Production Centers Network [MLPCN] MLPCN Grant: MH086442-01 Assay Submitter (PI): Wei Zheng Glucocerebrosidase (GC) catalyzes the hydrolysis of beta-glucocerebroside to glucose and ceramide in lysosomes. Mutations in the glucocerebrosidase gene result in Gaucher disease, an autosomal recessive lysosomal storage disorder. Many of the mutations encountered in patients with Gaucher disease are missense alterations that may cause misfolding, decreased stability and/or mistrafficking of this lysosomal protein. […] These inhibitors include iminosugar analogs and three non-iminosugar inhibitors identified from a previous HTS of 62,000 compounds with the wild type recombinant enzyme. However, the enhancement of enzyme activity by the chaperone action of an enzyme inhibitor must be balanced against the direct inhibition of the enzyme. An enzyme activator could also function as a chaperone by binding to the enzyme and helping to correct its misfolding and mistrafficking. While activators for GC have not yet been identified, they may have better therapeutic potential than inhibitors. Therefore the discovery and development of chemical activators may provide a new strategy for the chaperone therapy. We have optimized a new assay using N370S mutant GC derived from the spleen of a Gaucher patient. […] In addition, the MLPCN compound library has expanded, which increases the chance of finding new and better probes.
NCGC Assay Protocol Summary: This is a fluorogenic enzyme assay with 4-methylumbelliferyl-beta-D-glucopyranoside as the substrate and N370S glucocerebrosidase from human spleen homogenate as the enzyme preparation. Upon the hydrolysis of this fluorogenic substrate, the resulting product, […] which can be detected by a standard fluorescence plate reader. Data were normalized to the controls for basal activity (without enzyme) and 100% activity (with enzyme). The AC50 values were determined from concentration-response data modeled with the standard Hill equation. Assay buffer: 50 mM citric acid (titrated with potassium phosphate to pH 5.0), 100 mM potassium chloride, 10 mM sodium chloride, 1 mM magnesium chloride, 0.01% Tween-20. 1536-well assay protocol: (1) Add 2 ul/well of spleen homogenate (27 ug final) (2) Add 23 nL compounds in DMSO solution. The final titration was 0.5 nM to 58 uM. (3) Add 2 ul of substrate (1 mM final) (4) Incubate at 37C for 40 min. (5) Add 2 ul stop solution (1M NaOH and 1M Glycine mixture, pH 10) (6) Detect the assay plate in a ViewLux plate reader (PerkinElmer) with Ex=365 nm and Em=440nm. Keywords: Glucocerebrosidase, beta-glucosidase, Gaucher Disease, pharmacological chaperone, chaperone therapy, high throughput screening, glucocerebrosidase inhibitor, MLSMR, MLSCN, NIH Roadmap, qHTS and NCGC
(qHTS replaces the single test concentration by a dilution series.)
On to `C#Cc1ccc(NC(=O)c2cnn3c(C)cc(C)nc23)cc1`, for which the Potency is 0.366 µM (active).

For the compound `Cc1cc(C)n2ncc(C(=O)Nc3ccc(Br)cc3)c2n1`, the Potency is 2.31 µM (active).

In the case of `Cc1cc(C)n2ncc(C(=O)Nc3cccc(C(F)(F)F)c3)c2n1`, the Potency is 6.51 µM (active).

In the case of `CC(=O)c1cccc(NC(=O)c2cnn3c(C)cc(C)nc23)c1`, the Potency is 25.9 µM (active).

Consider `COc1ccc(NC(=O)c2cnn3c(C)cc(C)nc23)cc1F`, for which the Potency is 0.819 µM (active).

For `Cc1cc(C)n2ncc(C(=O)Nc3cc(Cl)cc(Cl)c3)c2n1`, the Potency is 25.9 µM (active).

As to `COc1ccc(NC(=O)c2cnn3c(-c4ccccc4)cc(C)nc23)cc1`, the Potency entry is “inactive”.

Regarding `Cc1cc(C)n2ncc(C(=O)Nc3ccncc3)c2n1`, the Potency result is “inactive”.

On to `Cc1cc(C)n2ncc(C(=O)Nc3ccc(S(C)(=O)=O)cc3)c2n1`, for which the Potency result is “inactive”.

`Cc1cc(C)n2ncc(C(=O)NCC(C)C)c2n1`: the Potency was 25.9 µM (active).

On to `C=C1C=C(C(F)F)n2ncc(C(=O)Nc3ccc(C(C)CC)cc3)c2N1` (stereo not given), for which the Potency was 2.51 µM (active).

`Cc1cc(C)n2ncc(C(=O)Nc3ccc(C)c(C)c3)c2n1`: the Potency is 1.46 µM (active).

Take `Cc1cc(C)n2ncc(C(=O)NC3CCC(C(C)(C)C)CC3)c2n1` (stereo not given): the Potency was 8.19 µM (active) and 1.63 µM (active).

For `COc1ccc(NC(=O)c2cnn3c(C)cc(C)nc23)cc1Cl`, the Potency was 2.06 µM (active).

With `O=C(Nc1ccccc1Sc1ccccc1)c1cnn2c1NC(=C1CC1)C=C2C(F)(F)F`, the Potency was 14.1 µM (active).

In the case of `Cc1cc(C)n2ncc(C(=O)Nc3ccc4c(c3)CCC4)c2n1`, the Potency was 3.26 µM (active).

For `COc1ccc(NC(=O)c2cnn3c(C)cc(C)nc23)cc1`, the Potency was 6.51 µM (active).

`Cc1cc(C)n2ncc(C(=O)NCc3ccccc3)c2n1`: the Potency was 32.6 µM (active).

Take `Cc1cc(C)n2ncc(C(=O)NCc3ccco3)c2n1`: the Potency was 41.1 µM (active).

Take `Cc1ccc(NC(=O)c2cnn3c(C)cc(C)nc23)cc1`: the Potency is 3.26 µM (active).

For `Cc1cc(C)n2ncc(C(=O)Nc3ccc4c(c3)OCCO4)c2n1`, the Potency is 5.8 µM (active).

On to `Cc1cc(C)n2ncc(C(=O)NC3CCCCC3)c2n1`, for which the Potency is 13 µM (active).

With `OC[C@H]1CNC[C@@H](O)[C@@H]1O`, the Potency result is “inactive”.

Turning to `O=C(Nc1ccccc1Sc1ccccc1)c1cnn2c1NC(=C1CC1)C=C2C(F)F`, the Potency was 4.61 µM (active).

With `O=C(Nc1ccc2c(c1)CCC2)c1cnn2c1NC(=C1CC1)C=C2C(F)F`, the Potency was 3.98 µM (active).

`O=C(NC1CCCCC1)c1cnn2c1NC(=C1CC1)C=C2C(F)F`: the Potency is 12.6 µM (active).

On to `Cc1cc(-c2ccccc2)n2ncc(C(=O)Nc3ccccc3Sc3ccccc3)c2n1`, for which the Potency result was “inactive”.

With `CC(=O)Nc1ccccc1NC(=O)c1cnn2c(C)cc(C)nc12`, the Potency result was “inactive”.

Regarding `Cc1cc(C)n2ncc(C(=O)Nc3ccc(Cl)c(Cl)c3)c2n1`, the Potency is 3.66 µM (active).

As to `Cc1cc(-c2ccccc2)nc2c(C(=O)Nc3ccc4c(c3)CCC4)cnn12`, the Potency was 8.19 µM (active).

Consider `Cc1cc(C)n2ncc(C(=O)Nc3cccc(C#N)c3)c2n1`, for which the Potency result was “inactive”.

Turning to `Cc1cc(-c2ccccc2)nc2c(C(=O)Nc3ccc(Cl)c(Cl)c3)cnn12`, the Potency was 6.51 µM (active).

Consider `Cc1ccc(NC(=O)c2cnn3c(C)cc(C)nc23)c(C)c1`, for which the Potency is 10.3 µM (active).

Turning to `Cc1cc(C)n2ncc(C(=O)Nc3ccc(C(F)(F)F)cc3)c2n1`, the Potency is 2.06 µM (active).

Consider `Cc1cc(C)n2ncc(C(=O)Nc3ccccc3)c2n1`, for which the Potency is 5.17 µM (active).

`CC(=O)Nc1ccc(NC(=O)c2cnn3c(C)cc(C)nc23)cc1`: the Potency entry is “inactive”.

With `Cc1cc(-c2ccccc2)n2ncc(C(=O)Nc3ccc(Cl)c(Cl)c3)c2n1`, the Potency entry was “inactive”.

Turning to `Cc1cc(C)n2ncc(C(=O)N3CCCC3)c2n1`, the Potency entry is “inactive”.

Turning to `Cc1cccc(NC(=O)c2cnn3c(C)cc(C)nc23)c1`, the Potency is 3.66 µM (active).

On to `CNC(=O)c1cnn2c(C)cc(C)nc12`, for which the Potency entry is “inactive”.
